In experiment [1] the target is T1, Tyrosine-protein kinase receptor TYRO3 (Homo sapiens) (UniProt Q06418).
T1 sequence (whole entry): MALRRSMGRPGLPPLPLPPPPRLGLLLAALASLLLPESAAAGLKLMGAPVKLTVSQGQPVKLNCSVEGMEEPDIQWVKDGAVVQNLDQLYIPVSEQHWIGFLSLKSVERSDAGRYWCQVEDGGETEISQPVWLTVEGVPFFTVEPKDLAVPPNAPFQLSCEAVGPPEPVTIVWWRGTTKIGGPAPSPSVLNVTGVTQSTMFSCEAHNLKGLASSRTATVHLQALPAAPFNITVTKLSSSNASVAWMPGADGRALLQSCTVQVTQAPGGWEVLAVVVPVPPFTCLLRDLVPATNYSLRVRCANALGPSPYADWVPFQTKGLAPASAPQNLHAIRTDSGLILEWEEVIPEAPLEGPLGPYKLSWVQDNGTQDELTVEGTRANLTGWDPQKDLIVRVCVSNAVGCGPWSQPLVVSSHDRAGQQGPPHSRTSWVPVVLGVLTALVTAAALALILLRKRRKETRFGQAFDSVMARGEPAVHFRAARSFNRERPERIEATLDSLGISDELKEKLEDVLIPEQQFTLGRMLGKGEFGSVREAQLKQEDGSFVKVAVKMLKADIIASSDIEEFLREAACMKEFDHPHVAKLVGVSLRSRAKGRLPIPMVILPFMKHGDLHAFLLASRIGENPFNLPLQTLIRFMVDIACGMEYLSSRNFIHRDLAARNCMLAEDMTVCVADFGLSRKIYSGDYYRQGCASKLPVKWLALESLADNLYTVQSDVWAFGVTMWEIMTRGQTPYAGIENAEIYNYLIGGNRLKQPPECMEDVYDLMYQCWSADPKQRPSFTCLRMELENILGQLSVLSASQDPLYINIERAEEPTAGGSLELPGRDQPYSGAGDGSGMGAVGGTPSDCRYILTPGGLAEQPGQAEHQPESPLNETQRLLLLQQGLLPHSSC
The following applies: at 1 µM.

Experiment [2] addresses Tyrosine-protein kinase Yes (Homo sapiens) (UniProt P07947). The following applies: at 0.1 µM.
The target is the same in experiment [3]. As to conditions: at 1 µM.
For experiment [4], the target named is T2, Tyrosine-protein kinase ZAP-70 (Homo sapiens) (UniProt P43403).
T2 sequence (whole entry): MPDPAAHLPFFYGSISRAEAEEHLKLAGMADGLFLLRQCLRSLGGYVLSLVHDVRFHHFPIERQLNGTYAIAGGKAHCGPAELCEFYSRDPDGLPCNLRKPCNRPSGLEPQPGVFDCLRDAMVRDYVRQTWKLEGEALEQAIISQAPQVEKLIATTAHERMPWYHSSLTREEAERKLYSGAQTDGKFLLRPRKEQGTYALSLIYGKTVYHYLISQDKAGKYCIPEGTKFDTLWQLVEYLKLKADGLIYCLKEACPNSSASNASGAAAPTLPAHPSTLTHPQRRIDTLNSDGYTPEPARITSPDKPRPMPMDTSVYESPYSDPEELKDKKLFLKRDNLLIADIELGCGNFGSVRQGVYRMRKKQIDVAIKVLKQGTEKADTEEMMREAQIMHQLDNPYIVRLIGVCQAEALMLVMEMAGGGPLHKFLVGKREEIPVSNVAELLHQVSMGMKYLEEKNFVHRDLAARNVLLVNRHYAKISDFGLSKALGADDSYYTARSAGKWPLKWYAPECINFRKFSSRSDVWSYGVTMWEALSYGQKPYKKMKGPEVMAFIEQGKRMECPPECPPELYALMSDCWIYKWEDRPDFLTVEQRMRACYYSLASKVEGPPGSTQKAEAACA
The following applies: at 0.1 µM.

Experiment [5] deals with T2, Tyrosine-protein kinase ZAP-70 (Homo sapiens). The following applies: at 1 µM.
Experiment [6] has as its target Serine/threonine-protein kinase B-raf (Homo sapiens) (UniProt P15056). The following applies: at 0.1 µM.
Experiment [7] shares this target. The following applies: at 1 µM.
Experiment [8] deals with Serine/threonine-protein kinase B-raf (Homo sapiens), P15056 [V600E]. As to conditions: at 0.1 µM.
Chain of Serine/threonine-protein kinase B-raf (Homo sapiens), P15056 [V600E] (P15056 whole entry V600E): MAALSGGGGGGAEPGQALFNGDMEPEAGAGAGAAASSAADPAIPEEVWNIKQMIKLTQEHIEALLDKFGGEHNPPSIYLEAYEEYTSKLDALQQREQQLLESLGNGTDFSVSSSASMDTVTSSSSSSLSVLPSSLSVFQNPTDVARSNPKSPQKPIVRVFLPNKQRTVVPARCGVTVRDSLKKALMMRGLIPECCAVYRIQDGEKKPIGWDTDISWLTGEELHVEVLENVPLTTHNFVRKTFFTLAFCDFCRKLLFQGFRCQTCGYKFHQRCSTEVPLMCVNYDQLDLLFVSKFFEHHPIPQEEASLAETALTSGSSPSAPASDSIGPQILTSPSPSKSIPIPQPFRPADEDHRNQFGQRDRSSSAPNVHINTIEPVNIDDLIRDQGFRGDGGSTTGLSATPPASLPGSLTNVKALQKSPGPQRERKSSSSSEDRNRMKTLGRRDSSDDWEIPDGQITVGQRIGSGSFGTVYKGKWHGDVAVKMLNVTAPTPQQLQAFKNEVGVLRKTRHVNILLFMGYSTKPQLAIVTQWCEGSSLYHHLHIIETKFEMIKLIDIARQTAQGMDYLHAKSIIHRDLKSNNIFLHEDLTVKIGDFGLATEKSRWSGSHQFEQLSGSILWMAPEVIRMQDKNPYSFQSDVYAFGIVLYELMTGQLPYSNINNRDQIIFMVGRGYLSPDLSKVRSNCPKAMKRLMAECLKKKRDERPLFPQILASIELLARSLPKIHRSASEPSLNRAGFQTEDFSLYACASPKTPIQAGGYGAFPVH
Experiment [9] shares this test system. As to conditions: at 1 µM.
The target in experiment [10] is RAF proto-oncogene serine/threonine-protein kinase (Homo sapiens) (UniProt P04049). The following applies: at 0.1 µM.
Chain of RAF proto-oncogene serine/threonine-protein kinase (Homo sapiens) (P04049 whole entry): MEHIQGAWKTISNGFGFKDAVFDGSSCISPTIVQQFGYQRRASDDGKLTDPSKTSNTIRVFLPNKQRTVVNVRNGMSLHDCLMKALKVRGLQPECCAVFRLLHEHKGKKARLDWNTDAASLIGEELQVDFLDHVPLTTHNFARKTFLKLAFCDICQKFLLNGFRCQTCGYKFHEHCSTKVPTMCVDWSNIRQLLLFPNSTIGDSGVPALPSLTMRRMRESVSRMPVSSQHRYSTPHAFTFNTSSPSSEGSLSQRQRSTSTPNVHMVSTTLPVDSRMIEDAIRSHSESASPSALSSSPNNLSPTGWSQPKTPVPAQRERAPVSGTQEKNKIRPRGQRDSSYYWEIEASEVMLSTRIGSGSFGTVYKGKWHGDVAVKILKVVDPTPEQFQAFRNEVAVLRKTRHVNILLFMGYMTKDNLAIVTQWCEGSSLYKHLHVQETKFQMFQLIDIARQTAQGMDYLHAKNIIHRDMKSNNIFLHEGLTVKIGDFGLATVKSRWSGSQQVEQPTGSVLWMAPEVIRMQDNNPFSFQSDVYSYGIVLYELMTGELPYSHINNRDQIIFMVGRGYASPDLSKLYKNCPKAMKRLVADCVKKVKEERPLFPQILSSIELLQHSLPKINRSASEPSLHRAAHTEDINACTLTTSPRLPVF
Experiment [11] has the same target. The following applies: at 1 µM.
Experiment [12] has as its target T3, Interleukin-1 receptor-associated kinase 4 (Homo sapiens) (UniProt Q9NWZ3).
T3 sequence (whole entry): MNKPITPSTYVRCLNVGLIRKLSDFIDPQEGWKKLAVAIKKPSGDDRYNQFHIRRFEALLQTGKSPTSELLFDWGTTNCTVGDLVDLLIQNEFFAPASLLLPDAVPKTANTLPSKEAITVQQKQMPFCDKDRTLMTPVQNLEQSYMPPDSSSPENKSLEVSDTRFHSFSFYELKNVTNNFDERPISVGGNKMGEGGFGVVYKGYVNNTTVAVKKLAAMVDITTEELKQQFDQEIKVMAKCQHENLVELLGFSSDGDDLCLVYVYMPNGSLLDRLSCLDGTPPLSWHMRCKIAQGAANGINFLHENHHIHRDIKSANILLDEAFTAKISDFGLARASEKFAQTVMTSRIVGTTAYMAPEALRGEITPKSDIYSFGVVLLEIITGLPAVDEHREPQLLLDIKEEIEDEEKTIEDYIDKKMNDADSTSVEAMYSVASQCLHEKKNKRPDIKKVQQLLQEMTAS
As to conditions: at 0.1 µM.

Experiment [13] deals with T3, Interleukin-1 receptor-associated kinase 4 (Homo sapiens). As to conditions: at 1 µM.
Experiment [14] concerns the target Leucine-rich repeat serine/threonine-protein kinase 2 (Homo sapiens) (UniProt Q5S007). The following applies: at 0.1 µM.
For experiment [15] the target is unchanged. The following applies: at 1 µM.
Experiment [16] concerns Leucine-rich repeat serine/threonine-protein kinase 2 (Homo sapiens), Q5S007 [G2019S]. As to conditions: at 0.1 µM.
Chain of Leucine-rich repeat serine/threonine-protein kinase 2 (Homo sapiens), Q5S007 [G2019S] (Q5S007 whole entry G2019S): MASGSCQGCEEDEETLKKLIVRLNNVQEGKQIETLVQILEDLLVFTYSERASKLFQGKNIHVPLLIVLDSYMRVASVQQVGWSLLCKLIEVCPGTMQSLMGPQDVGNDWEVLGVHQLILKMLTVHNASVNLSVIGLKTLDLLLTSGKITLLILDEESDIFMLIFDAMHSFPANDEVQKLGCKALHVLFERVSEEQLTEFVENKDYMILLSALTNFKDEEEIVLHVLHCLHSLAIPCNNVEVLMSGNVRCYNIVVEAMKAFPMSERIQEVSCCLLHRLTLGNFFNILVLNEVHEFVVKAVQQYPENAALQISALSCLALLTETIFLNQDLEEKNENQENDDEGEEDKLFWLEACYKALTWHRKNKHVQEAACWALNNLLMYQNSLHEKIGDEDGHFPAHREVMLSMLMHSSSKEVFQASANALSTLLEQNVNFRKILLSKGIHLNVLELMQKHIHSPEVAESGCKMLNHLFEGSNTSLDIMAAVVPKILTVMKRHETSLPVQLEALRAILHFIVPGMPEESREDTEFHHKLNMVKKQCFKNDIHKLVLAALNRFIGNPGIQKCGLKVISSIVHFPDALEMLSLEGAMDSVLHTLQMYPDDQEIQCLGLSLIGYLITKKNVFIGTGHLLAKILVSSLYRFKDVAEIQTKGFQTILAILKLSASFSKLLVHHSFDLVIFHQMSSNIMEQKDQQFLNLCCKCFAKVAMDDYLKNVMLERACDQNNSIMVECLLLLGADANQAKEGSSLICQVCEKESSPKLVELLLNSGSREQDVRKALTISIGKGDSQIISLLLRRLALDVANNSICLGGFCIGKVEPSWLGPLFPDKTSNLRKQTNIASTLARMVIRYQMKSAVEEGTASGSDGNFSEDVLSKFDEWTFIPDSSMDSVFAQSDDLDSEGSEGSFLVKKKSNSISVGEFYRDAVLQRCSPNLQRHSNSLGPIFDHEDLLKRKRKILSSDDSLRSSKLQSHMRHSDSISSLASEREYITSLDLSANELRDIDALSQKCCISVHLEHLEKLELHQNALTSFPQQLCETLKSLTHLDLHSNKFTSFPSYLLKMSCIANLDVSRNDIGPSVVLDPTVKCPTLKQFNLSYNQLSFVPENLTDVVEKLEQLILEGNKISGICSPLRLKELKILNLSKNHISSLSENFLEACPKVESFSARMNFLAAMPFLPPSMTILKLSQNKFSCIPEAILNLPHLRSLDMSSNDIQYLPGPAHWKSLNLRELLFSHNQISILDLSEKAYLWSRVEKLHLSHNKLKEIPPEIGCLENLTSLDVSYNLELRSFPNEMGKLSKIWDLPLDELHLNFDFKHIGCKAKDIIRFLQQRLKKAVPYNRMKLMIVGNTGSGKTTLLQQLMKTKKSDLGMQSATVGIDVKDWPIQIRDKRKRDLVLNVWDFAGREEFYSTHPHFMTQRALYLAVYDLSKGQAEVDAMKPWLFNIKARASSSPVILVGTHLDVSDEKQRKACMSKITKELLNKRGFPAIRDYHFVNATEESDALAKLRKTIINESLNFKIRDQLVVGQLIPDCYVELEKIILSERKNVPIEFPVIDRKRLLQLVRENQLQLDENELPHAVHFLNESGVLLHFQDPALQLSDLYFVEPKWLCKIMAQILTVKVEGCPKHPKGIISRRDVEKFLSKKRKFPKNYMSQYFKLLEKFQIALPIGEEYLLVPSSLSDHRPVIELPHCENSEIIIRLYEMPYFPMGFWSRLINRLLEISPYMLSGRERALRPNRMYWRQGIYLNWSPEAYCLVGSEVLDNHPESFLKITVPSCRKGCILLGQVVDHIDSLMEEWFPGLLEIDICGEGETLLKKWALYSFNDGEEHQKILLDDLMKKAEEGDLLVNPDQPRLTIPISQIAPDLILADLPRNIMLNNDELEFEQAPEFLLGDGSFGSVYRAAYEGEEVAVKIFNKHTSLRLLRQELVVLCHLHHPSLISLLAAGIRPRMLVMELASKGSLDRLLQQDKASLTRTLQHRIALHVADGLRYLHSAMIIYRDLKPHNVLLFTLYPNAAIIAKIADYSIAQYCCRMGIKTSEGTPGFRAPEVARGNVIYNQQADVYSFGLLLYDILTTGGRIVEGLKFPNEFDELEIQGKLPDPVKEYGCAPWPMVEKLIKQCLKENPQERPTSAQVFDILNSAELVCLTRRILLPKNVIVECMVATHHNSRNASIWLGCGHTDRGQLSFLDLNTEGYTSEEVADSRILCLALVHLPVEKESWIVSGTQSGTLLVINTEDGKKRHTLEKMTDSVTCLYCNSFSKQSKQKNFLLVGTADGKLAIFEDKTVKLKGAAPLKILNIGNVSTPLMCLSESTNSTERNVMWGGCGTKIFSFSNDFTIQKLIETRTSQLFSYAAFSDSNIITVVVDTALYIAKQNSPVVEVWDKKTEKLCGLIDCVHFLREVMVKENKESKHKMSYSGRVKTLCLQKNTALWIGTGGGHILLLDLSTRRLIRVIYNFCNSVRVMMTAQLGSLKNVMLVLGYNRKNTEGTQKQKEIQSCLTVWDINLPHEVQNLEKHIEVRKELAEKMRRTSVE
Experiment [17] shares this test system. The following applies: at 1 µM.

Several values for one entry are separate records, joined by “and”; a condition that tells them apart may be missing. Identical values can stand only once.

Chain of Leucine-rich repeat serine/threonine-protein kinase 2 (Homo sapiens) (Q5S007 whole entry): as the sequence (Q5S007 whole entry G2019S) above, with S2019G counted along it
Chain of Tyrosine-protein kinase Yes (Homo sapiens) (P07947 2-543 limits assumed): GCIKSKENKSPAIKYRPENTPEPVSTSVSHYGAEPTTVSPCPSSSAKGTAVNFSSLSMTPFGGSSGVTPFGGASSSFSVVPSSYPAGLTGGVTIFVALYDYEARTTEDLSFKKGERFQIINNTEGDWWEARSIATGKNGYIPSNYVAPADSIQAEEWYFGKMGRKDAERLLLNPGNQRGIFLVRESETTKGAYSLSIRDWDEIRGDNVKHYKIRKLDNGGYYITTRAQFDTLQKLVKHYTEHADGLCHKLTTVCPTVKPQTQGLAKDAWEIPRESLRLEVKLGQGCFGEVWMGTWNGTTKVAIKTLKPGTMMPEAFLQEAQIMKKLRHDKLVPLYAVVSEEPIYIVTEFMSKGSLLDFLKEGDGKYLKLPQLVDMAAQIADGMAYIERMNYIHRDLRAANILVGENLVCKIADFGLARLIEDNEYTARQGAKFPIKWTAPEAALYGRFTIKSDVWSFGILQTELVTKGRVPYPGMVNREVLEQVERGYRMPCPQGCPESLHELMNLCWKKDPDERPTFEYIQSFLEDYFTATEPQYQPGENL
Chain of Serine/threonine-protein kinase B-raf (Homo sapiens) (P15056 whole entry): as the sequence (P15056 whole entry V600E) above, with E600V counted along it

Broadly, the inhibition is the relative decrease from the control value, in per cent. In the case of `NS(=O)(=O)c1cccc(N/C=C2\C(=O)Nc3ccccc32)c1`, the inhibition in experiment [1] came to 8.3%; in [2], 4.04%; in experiment [3], 9.49%; in experiment [4], 1.68%; in [5], 4.58%; in experiment [6] it was 6.24%. In addition, the inhibition in [7] was 7.76%; in experiment [8], 6.39%; in experiment [9] it was 7.82%; in experiment [10], -0.16%; in experiment [11], 2.59%; in experiment [12], 2.9%. Further, the inhibition came to 2.37% in experiment [13]; 3.41% in experiment [14]; 15.8% in experiment [15]; 6.57% in experiment [16]; 34% in [17].
On to `COc1cccc(-n2ncc3c(N/N=C/c4ccc(C(=O)NCCN(C)C)cc4)ncnc32)c1`, for which the inhibition in experiment [1] was 60.6%; in experiment [2] it was 58.5%; in experiment [3], 86%; in experiment [4], -2.3%; in experiment [5], 4.14%; in [6], 11.1%. Further, the inhibition in experiment [7] is 27.8%; in experiment [8], 9.71%; in experiment [9] it was 23.6%; in experiment [10], 2.11%; in [11], 1.13%; in [12], -3.06%. Moreover, the inhibition was 1.87% in [13]; 8.48% in experiment [14]; 17.2% in [15]; 12.5% in experiment [16]; 49.6% in [17].
Turning to `Cc1c2ccc(N(C)c3ccnc(Nc4cccc(S(N)(=O)=O)c4)n3)cc2nn1C`, the inhibition in [1] came out at 16.1%; in experiment [2], 14.9%; in [3], 62.8%; in experiment [4], 0.81%; in experiment [5], 11.5%; in experiment [6], 9.33%. Further, the inhibition in experiment [7] was 9.79%; in experiment [8], 8.28%; in experiment [9] it was 12.5%; in [10], -1.01%; in experiment [11], 41%; in [12], 4.14%. The inhibition was 3.25% in experiment [13]; 0.45% in experiment [14]; 9.99% in experiment [15]; 1.58% in experiment [16]; 12.6% in experiment [17].
With `Nc1nonc1-c1nc2cnccc2n1C1CC1`, the inhibition in experiment [1] was 4.53% and 2.7%; in [2], -0.59% and 1.1%; in experiment [3], 1.1% and 2.73%; in experiment [4], 0.56% and -1.17%; in [5], 3.98% and -1.48%; in experiment [6], 5.09% and 3.82%. Further, the inhibition in experiment [7] was 9.07% and 5.15%; in experiment [8], 4.37% and 3.69%; in [9], 8.28% and 5.87%; in experiment [10], 6.05% and 2.66%; in experiment [11], 5.43% and 2.92%; in [12], -0.18% and 2.38%. Further, the inhibition was 2.91% and 1.65% in experiment [13]; 8.81% and 0.08% in [14]; 15.4% and 10.4% in [15]; 13.3% and 5.33% in experiment [16]; 44.6% and 35% in experiment [17].
In the case of `CCCNc1cccc(-n2ncc3c(N/N=C/c4ccncc4)ncnc32)c1`, the inhibition in [1] is 42.8%; in [2], 43.1%; in experiment [3] it was 82.8%; in experiment [4] it was 2.44%; in experiment [5], 3.95%; in experiment [6] it was 0%. The inhibition is 1.5% in experiment [7]; 0.21% in experiment [8]; 2.86% in [9]; -0.1% in experiment [10]; -3.81% in experiment [11]; 2.03% in [12]. For the same compound, the inhibition in [13] was 0.71%; in [14], 3.27%; in experiment [15] it was 12.2%; in experiment [16], 5.55%; in experiment [17] it was 37.8%.
Consider `O=C(O[C@H]1CN[C@H](C#Cc2cc3ncnc(Nc4ccc(OCc5cccc(F)c5)c(Cl)c4)c3s2)C1)N1CCOCC1`, for which the inhibition in experiment [1] amounted to 5.62%; in experiment [2], 0.43%; in experiment [3] it was 8.74%; in [4], 3.21%; in experiment [5], 0.2%; in experiment [6], 9.9%. Moreover, the inhibition in experiment [7] is 7.06%; in experiment [8], 8.49%; in experiment [9] it was 6.1%; in experiment [10], 10.3%; in experiment [11], 0.51%; in [12] it was 1.13%. Also, the inhibition in experiment [13] came out at 2.48%; in experiment [14] it was 2.8%; in experiment [15], 7.32%; in experiment [16] it was 4.61%; in experiment [17] it was 8.39%.
In the case of `CN1CCN(Cc2ccc(-c3cc4ncnc(Nc5ccc(OCc6cccc(F)c6)c(Cl)c5)c4s3)o2)CC1`, the inhibition in experiment [1] was 12.4% and 17.4%; in experiment [2] it was 14% and 15.7%; in experiment [3], 58.6% and 60.3%; in experiment [4], 1.12% and 6.43%; in [5], 7.67% and 11.7%; in [6] it was 4.33% and 8.54%. Besides, the inhibition in experiment [7] is 5.51% and 9.42%; in experiment [8], 3.61% and 9.64%; in experiment [9], 4.75% and 9.2%; in experiment [10], -0.28% and 16.3%; in [11], -2.88% and 11.7%; in experiment [12], 0.28% and 1.52%. The inhibition was 0.56% and 2.95% in [13]; 2.03% and 2.75% in experiment [14]; 6.29% and 5.13% in [15]; 4.59% and 4.9% in experiment [16]; 7.45% and 5.92% in [17].
